From the supplement of paper PMC10037445 come the findings set out here.

Over roughly 2,900 compounds, “NF-kB SEAP reporter activity, fold change vs agonist alone” has its median near 0.99; the highest 2% begin near 2.6. This excerpt belongs to a sample that is enriched for the highest values.

For assay [1], the system named is RAW-Dual. The experiment in a line: NF-kB SEAP reporter activity, fold change vs agonist alone; cytotoxicity flag (confluency mask): not cytotoxic; higher = enhanced NF-kB activity. The procedure, abridged:
(§1)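 After 50 nL of library stock was delivered by pin tool to RAW-Dual macrophages (50,000 cells/well, DMEM, 384-well plates), a PRR agonist was added 1 h later and the plates were kept at 37 °C, 5% CO2. Twenty hours later, IRF was read from supernatant by QuantiLuc luminescence and NF-κB by QuantiBlue absorbance at 620 nm. Reporter activity is stated as fold change over agonist-alone wells. Wells with IncuCyte confluency under 70% of agonist controls in both mask sets were counted as cytotoxic.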

Assay [2] relates to RAW-Dual. Nature of the assay: NF-kB SEAP reporter activity, fold change vs agonist alone; higher = enhanced NF-kB activity. Put shortly:
as §1

The subject of assay [3] is RAW-Dual. Nature of the assay: NF-kB SEAP reporter activity, fold change vs agonist alone; cytotoxicity flag (confluency mask): cytotoxic (confluency <70% of control); higher = enhanced NF-kB activity. Put shortly:
as §1

[4] abbreviates: agonist: ODN 1826 (TLR9) 0.5 ug/mL.
Setting [5] is: agonist: Pam2CSK4 (TLR2/6) 0.1 ug/mL.
Setting [6] is: agonist: Pam3CSK4 (TLR2/1) 0.1 ug/mL.
Where [7] appears, read: library stock concentration (final ~1000-fold dilution): 10 mM, cytotoxicity flag (confluency mask): not cytotoxic, agonist: Imiquimod (TLR7) […].
The mark [8] stands for this setting: library stock concentration (final ~1000-fold dilution): 10 mM, cytotoxicity flag (confluency mask): not cytotoxic, agonist: MPLA (TLR4) […].
Where [9] appears, read: library stock concentration (final ~1000-fold dilution): 10 mM, cytotoxicity flag (confluency mask): cytotoxic (confluency <70% of control), agonist: Imiquimod (TLR7) […].
Where [10] appears, read: library stock concentration (final ~1000-fold dilution): 10 mM, cytotoxicity flag (confluency mask): cytotoxic (confluency <70% of control), agonist: MPLA (TLR4) […].

As to `CC(C)(C)NC(=O)C1CCC2C3CCC4NC(=O)C=CC4(C)C3CCC12C` (centres undefined) (library stock concentration (final ~1000-fold dilution): 10 mM), the “NF-kB SEAP reporter activity” value turned out to be 0.988 with RAW-Dual [1] (agonist: LPS (TLR4) 0.1 ug/mL), 0.946 in the assay with RAW-Dual [1] (setting [4]), 0.943 with RAW-Dual [1] (setting [5]) and 0.998 in the assay with RAW-Dual [1] (setting [6]).
Regarding `CC(C)(C)NC(=O)C1CCC2C3CCC4NC(=O)C=CC4(C)C3CCC12C` (centres undefined), the “NF-kB SEAP reporter activity” value was 0.218 in the assay on RAW-Dual [2] (setting [7]) and 1.07 in the assay on RAW-Dual [2] (setting [8]).
Consider `COc1ccc(-c2oc3c(CC=C(C)C)c(O)cc(O)c3c(=O)c2OC2OC(C)C(O)C(O)C2O)cc1` (centres undefined), for which the results for the “NF-kB SEAP reporter activity” value with RAW-Dual [2] (setting [9]) and in the assay on RAW-Dual [2] (setting [10]) were 1.82 and 1.45, respectively.
On to `COc1ccc(-c2oc3c(CC=C(C)C)c(O)cc(O)c3c(=O)c2OC2OC(C)C(O)C(O)C2O)cc1` (centres undefined) (library stock concentration (final ~1000-fold dilution): 10 mM), for which the “NF-kB SEAP reporter activity” value was 2.22 in the assay on RAW-Dual [3] (agonist: LPS (TLR4) 0.1 ug/mL), 0.553 with RAW-Dual [3] (setting [4]), 0.251 in the assay on RAW-Dual [3] (setting [5]) and 0.457 with RAW-Dual [3] (setting [6]).
For the molecule `CSC1(C(=O)Nc2ccc3[nH]nc(-c4ccc(OC(C)C)nc4)c3c2)CCN(CC(=O)N2CC=C(c3ccc(-c4ncn(C)n4)cc3)CC2)C1` (centres undefined), the “NF-kB SEAP reporter activity” value turned out to be 0.202 in the assay with RAW-Dual [2] (setting [7]) and 0.321 in the assay on RAW-Dual [2] (setting [8]).
Turning to `CSC1(C(=O)Nc2ccc3[nH]nc(-c4ccc(OC(C)C)nc4)c3c2)CCN(CC(=O)N2CC=C(c3ccc(-c4ncn(C)n4)cc3)CC2)C1` (centres undefined) (library stock concentration (final ~1000-fold dilution): 10 mM), the “NF-kB SEAP reporter activity” value in the assay with RAW-Dual [1] (agonist: LPS (TLR4) 0.1 ug/mL) was 0.407; in the assay with RAW-Dual [1] (setting [4]), 0.343; with RAW-Dual [1] (setting [5]), 0.0837; in the assay on RAW-Dual [1] (setting [6]), 0.136.
On to `CC(C)(C)c1nc(-c2ccc(NC(=O)Nc3cccc(C(F)(F)F)c3)c3ccccc23)c2c(N)nccn12`, for which the “NF-kB SEAP reporter activity” value is 0.139 with RAW-Dual [2] (setting [9]) and 0.252 in the assay on RAW-Dual [2] (setting [10]).
Regarding `CC(C)(C)c1nc(-c2ccc(NC(=O)Nc3cccc(C(F)(F)F)c3)c3ccccc23)c2c(N)nccn12` (library stock concentration (final ~1000-fold dilution): 10 mM), the “NF-kB SEAP reporter activity” value was determined as 0.488 with RAW-Dual [3] (agonist: LPS (TLR4) 0.1 ug/mL), 0.163 in the assay on RAW-Dual [3] (setting [4]), 0.0888 in the assay with RAW-Dual [3] (setting [5]) and 0.136 in the assay with RAW-Dual [3] (setting [6]).
Consider `CNC(=O)c1cc(Oc2ccc(NC(=O)Nc3ccc(Cl)c(C(F)(F)F)c3)c(F)c2)ccn1.O`, for which the “NF-kB SEAP reporter activity” value in the assay with RAW-Dual [2] (setting [8]) came to 1.58.
In the case of `CNC(=O)c1cc(Oc2ccc(NC(=O)Nc3ccc(Cl)c(C(F)(F)F)c3)c(F)c2)ccn1.O` (library stock concentration (final ~1000-fold dilution): 10 mM), the “NF-kB SEAP reporter activity” value with RAW-Dual [1] (agonist: LPS (TLR4) 0.1 ug/mL) came to 0.727; with RAW-Dual [1] (setting [4]), 0.502; in the assay with RAW-Dual [1] (setting [5]) it was 0.166; with RAW-Dual [1] (setting [6]), 0.205.
For the molecule `COc1ccc2[nH]cc(C=C3C(=O)Nc4ccc(NC(=O)CCN5CCCCC5)cc43)c2c1`, the “NF-kB SEAP reporter activity” value with RAW-Dual [2] (setting [9]) worked out at 1.4; in the assay with RAW-Dual [2] (setting [10]) it was 2.
`CCS(=O)(=O)Nc1ccc2c(c1)/C(=C(/Nc1ccc(CN3CCCCC3)cc1)c1ccccc1)C(=O)N2`: the “NF-kB SEAP reporter activity” value with RAW-Dual [2] (setting [9]) is 0.214; with RAW-Dual [2] (setting [10]) it was 0.227.
In the case of `COc1ccc2[nH]cc(C=C3C(=O)Nc4ccc(NC(=O)CCN5CCCCC5)cc43)c2c1` (library stock concentration (final ~1000-fold dilution): 10 mM), the “NF-kB SEAP reporter activity” value with RAW-Dual [3] (agonist: LPS (TLR4) 0.1 ug/mL) was found to be 4.16; with RAW-Dual [3] (setting [4]) it was 0.42; in the assay with RAW-Dual [3] (setting [5]), 1.36; in the assay on RAW-Dual [3] (setting [6]) it was 2.01.
For `CCS(=O)(=O)Nc1ccc2c(c1)/C(=C(/Nc1ccc(CN3CCCCC3)cc1)c1ccccc1)C(=O)N2` (library stock concentration (final ~1000-fold dilution): 10 mM), in that order: 0.196, 0.197, 0.0873 and 0.163.
With `Cc1[nH]c(C=C2C(=O)Nc3ccc(F)cc32)c(C)c1C(=O)NCCN1CCCC1` (library stock concentration (final ~1000-fold dilution): 2 mM), the “NF-kB SEAP reporter activity” value was 1.04 with RAW-Dual [1] (agonist: LPS (TLR4) 0.1 ug/mL), 0.183 in the assay on RAW-Dual [1] (setting [4]), 0.266 in the assay with RAW-Dual [1] (setting [5]) and 0.414 in the assay on RAW-Dual [1] (setting [6]).
With `Cc1[nH]c(C=C2C(=O)Nc3ccc(F)cc32)c(C)c1C(=O)NCCN1CCCC1`, in the assay with RAW-Dual [2] (library stock concentration (final ~1000-fold dilution): 2 mM, cytotoxicity flag (confluency mask): not cytotoxic, agonist: MPLA (TLR4) […]), the “NF-kB SEAP reporter activity” value is 0.63.
On to `CO[C@H](c1c(NC(=O)Nc2cnc(-n3nccn3)c(Cl)c2)cnc2cc(Cl)nn12)[C@@H](C)OC`, for which the “NF-kB SEAP reporter activity” value with RAW-Dual [2] (setting [7]) worked out at 0.986; in the assay on RAW-Dual [2] (setting [8]), 0.994.
As for `CO[C@H](c1c(NC(=O)Nc2cnc(-n3nccn3)c(Cl)c2)cnc2cc(Cl)nn12)[C@@H](C)OC` (library stock concentration (final ~1000-fold dilution): 10 mM), the “NF-kB SEAP reporter activity” value with RAW-Dual [1] (agonist: LPS (TLR4) 0.1 ug/mL) stood at 1.37; in the assay with RAW-Dual [1] (setting [4]), 0.862; with RAW-Dual [1] (setting [5]) it was 0.76; in the assay on RAW-Dual [1] (setting [6]), 0.777.
With `C=Cc1c(C)c2cc3nc(cc4[nH]c(cc5nc(cc1[nH]2)C(C)=C5CCC(=O)O)c(CCC(=O)OC)c4C)C1(C)C3=CC=C(C(=O)OC)C1C(=O)OC` (centres undefined), the “NF-kB SEAP reporter activity” value in the assay with RAW-Dual [2] (setting [9]) worked out at 0.297; with RAW-Dual [2] (setting [10]) it was 0.349.
On to `C=Cc1c(C)c2cc3nc(cc4[nH]c(cc5nc(cc1[nH]2)C(C)=C5CCC(=O)O)c(CCC(=O)OC)c4C)C1(C)C3=CC=C(C(=O)OC)C1C(=O)OC` (centres undefined) (library stock concentration (final ~1000-fold dilution): 10 mM), for which the “NF-kB SEAP reporter activity” value in the assay with RAW-Dual [3] (agonist: LPS (TLR4) 0.1 ug/mL) worked out at 0.243; in the assay with RAW-Dual [3] (setting [4]), 0.233; in the assay on RAW-Dual [3] (setting [5]), 0.193; in the assay on RAW-Dual [3] (setting [6]), 0.191.
As for `CNC(=O)c1cccc(-c2ccc3c(N4CCOCC4C)nc(N4CCOCC4C)nc3n2)c1` (centres undefined) (library stock concentration (final ~1000-fold dilution): 10 mM), the “NF-kB SEAP reporter activity” value in the assay with RAW-Dual [1] (agonist: LPS (TLR4) 0.1 ug/mL) came to 1.11; in the assay on RAW-Dual [1] (setting [4]) it was 0.489; in the assay on RAW-Dual [1] (setting [5]) it was 0.376; in the assay with RAW-Dual [1] (setting [6]), 0.57.
Take `CNC(=O)c1cccc(-c2ccc3c(N4CCOCC4C)nc(N4CCOCC4C)nc3n2)c1` (centres undefined): the “NF-kB SEAP reporter activity” value in the assay on RAW-Dual [2] (setting [7]) is 1.13; in the assay with RAW-Dual [2] (setting [8]) it was 1.22.
Regarding `Oc1c(Cl)cc(Cl)cc1Sc1cc(Cl)cc(Cl)c1O` (library stock concentration (final ~1000-fold dilution): 10 mM), the “NF-kB SEAP reporter activity” value in the assay with RAW-Dual [3] (agonist: LPS (TLR4) 0.1 ug/mL) is 3.19; with RAW-Dual [3] (setting [4]), 1.08; in the assay on RAW-Dual [3] (setting [5]), 0.362; with RAW-Dual [3] (setting [6]), 0.801.
For `Oc1c(Cl)cc(Cl)cc1Sc1cc(Cl)cc(Cl)c1O`, the “NF-kB SEAP reporter activity” value turned out to be 1.81 in the assay with RAW-Dual [2] (setting [9]) and 1.6 with RAW-Dual [2] (setting [10]).
In the case of `CCC1(O)C(=O)OCc2c1cc1n(c2=O)Cc2cc3c(CN(C)C)c(O)ccc3nc2-1.Cl` (centres undefined), the results for the “NF-kB SEAP reporter activity” value with RAW-Dual [2] (setting [9]) and with RAW-Dual [2] (setting [10]) were 2.3 and 2.16, respectively.
In the case of `CCC1(O)C(=O)OCc2c1cc1n(c2=O)Cc2cc3c(CN(C)C)c(O)ccc3nc2-1` (centres undefined), the “NF-kB SEAP reporter activity” value in the assay on RAW-Dual [2] (setting [7]) worked out at 1.46; in the assay with RAW-Dual [2] (setting [8]), 1.93.
